These results are taken from ChEMBL document CHEMBL3988442, “University of Dundee, Small-Polar-MMV Screening Library” (2021).

The target of this experiment is AMP-activated protein kinase, AMPK (Homo sapiens) (UniProt P54646+O43741+P54619+Q9UGJ0+Q9Y478+Q13131+Q9UGI9). Description: AMP-dependent Kinase enzyme assay. An in vitro enzyme assay that detects ADP turnover that is directly proportional to AMPK activity. This uses naive AMPK that is activated during the assay with MK-8722. Format: functional. More on the design: scale not given: direction of the effect not stated beside the values. The note with it: 30 µM.
For `CCN1CC(c2ccccc2)CC2(CCN(Cc3ncc[nH]3)CC2)C1` (centres undefined), the Percent Effect was -6.2%.

With `COc1cc(CNC(=O)COC2CCCC2)ccc1O`, the Percent Effect is 3.23%.

For `CCCc1ccc(CN2CCC3(CCC(=O)N(C)CC3)CC2)o1`, the Percent Effect was 1.5%.

In the case of `CCN(C(=O)CS(=O)(=O)c1cc(OC)c(OC)cc1C)C1CC1`, the Percent Effect came to 19.2%.

In the case of `CCC(C(=O)NC1(C(N)=O)CCCC1)n1cccn1` (centres undefined), the Percent Effect was -1.13%.

Consider `CCc1ccc2nc(C)cc(C(=O)NC[C@@H]3CCNC[C@H]3O)c2c1`, for which the Percent Effect is -4.5%.

With `COc1cnc(N2CC(N3CCOCC3)C2)nc1-c1ccnn1C`, the Percent Effect was -7.62%.

For the compound `CC(NCc1nnc2n1CCCC2)c1nc(C(C)(C)C)no1` (centres undefined), the Percent Effect is -0.825%.

Regarding `CCS(=O)(=O)NCc1nc(C)cc(N2CCOCC2)n1`, the Percent Effect came to 0.985%.

As for `CC1(c2ncc(CN(CC(=O)O)Cc3ccccc3)cn2)CCCCO1` (centres undefined), the Percent Effect was 12.9%.

Turning to `CCCN(CCO)C(=O)c1cc(COc2ccc3c(c2)CCCC3)on1`, the Percent Effect amounted to 5.46%.

Regarding `Cc1nc(CN2CCC(c3cc(N4CCCC4)ncn3)CC2)cs1`, the Percent Effect was 2.88%.

With `O=C(C1COCCO1)N1CCN(CC(F)(F)F)c2ccccc21` (centres undefined), the Percent Effect worked out at 12.8%.

For the compound `CCN(CC)c1ncccc1CNCc1ccc(-c2ccn[nH]2)s1`, the Percent Effect amounted to 1.23%.

As to `COC1CCCOC12CCN(C(=O)NCCc1cccs1)CC2` (centres undefined), the Percent Effect was 4.16%.

For `Cc1cccc(-c2nccnc2C2CCCN(C)C2)c1` (centres undefined), the Percent Effect is 11.8%.

For `CCC[C@@H]1CN(Cc2ccc(C(F)(F)F)nc2)C[C@H]1NS(C)(=O)=O`, the Percent Effect came out at 4.44%.

As for `Cn1cc(N2CCN(c3ccc(C#N)cc3F)CC2=O)cn1`, the Percent Effect came to 0.0438%.

As for `O=C(NCc1ccc(-n2cncn2)nc1)c1cc[nH]n1`, the Percent Effect is 2.82%.

Regarding `CN1CC(C(=O)NCCc2ccc3c(c2)OCCO3)CC1=O` (centres undefined), the Percent Effect worked out at 2.3%.

As to `Cc1cccc(CN2CCCC2c2cccc(Nc3nccs3)n2)c1` (centres undefined), the Percent Effect was 6.23%.

`N#CC1(C(=O)N2C[C@H]3CC[C@@H]2CN(Cc2ccncc2)C3)CCOCC1`: the Percent Effect is -2.51%.

As for `NC(=O)C1(Cc2ccccc2-c2cncnc2)CCCNC1` (centres undefined), the Percent Effect stood at 3.1%.

Consider `CCC1c2ccccc2CCN1CCCS(C)(=O)=O` (centres undefined), for which the Percent Effect is -1.94%.

Consider `OCc1cccc(OCc2ccon2)c1`, for which the Percent Effect amounted to 4.35%.

Regarding `Cc1occc1C(=O)Nc1cccc(C(=O)OCC2CCCN2)c1` (centres undefined), the Percent Effect was -5.07%.

As for `COc1ccc2c(c1)OCC(CNC1CCc3nc(C)nn3C1)=C2` (centres undefined), the Percent Effect came to 7.59%.

As to `CCc1ccc(CN2CCN(c3ccc(C#N)cc3)C(=O)C2)nc1`, the Percent Effect was 3.08%.

Take `N#CCc1ccc(NC(=O)N[C@H](CO)Cc2ccc(O)cc2)cc1`: the Percent Effect was 9.92%.

Consider `Cc1cc(C)c(C(=O)N(C)CCN(C)C(=O)c2[nH]c(C)cc2C)[nH]1`, for which the Percent Effect is -2.87%.

Regarding `CN(CCCOc1ccccc1Cl)C(=O)CN1C(=O)CCNC1=O`, the Percent Effect was determined as 7.42%.

For `CCCc1nc(C(=O)NC(COC)c2ccnn2C)cs1` (centres undefined), the Percent Effect is -0.17%.

On to `COc1ccc(OC)c(C(=O)Nc2cccnc2-n2cncn2)c1`, for which the Percent Effect came out at 2.13%.

Consider `OCCCNc1cccc(COC2CCCCC2)c1`, for which the Percent Effect was -15.3%.

`O=C(CN1CC(c2nc(C3CC3)no2)C1)NCc1ccc(F)cc1`: the Percent Effect was found to be 3.03%.

Take `Cc1cc(CC(=O)NC2CCCN(Cc3ccccc3)C2=O)n[nH]1` (centres undefined): the Percent Effect turned out to be 9.56%.

Regarding `CCOC(=O)C1(NCC(=O)Nc2cc(C)ccc2OC)CCCC1`, the Percent Effect came to 0.781%.

With `CSCc1noc(-c2ccc(C)c(N3CCNC3=O)c2)n1`, the Percent Effect was 13.8%.

As for `Cn1cccc1CN(C(=O)Cc1cccs1)C1CC1`, the Percent Effect is -4.04%.
